Assay outcomes: PubChem BioAssay, several laboratories
In the library only some 12% were active in any assay of this set; here they are far more common.
Lmaj promast = Leishmania major promastigote growth inhibition; Leishmania major promastigotes, resazurin fluorescence viability; inhibition, % at 10 µM; 9% of 200,000 active; in the data active = inhibition above about 50%;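 note: promastigotes grown with compound for 44 hours at 28 °C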
CHOP inh = inhibitors of CHOP induction in ER stress response. CHO-K1 CHOP-promoter luciferase, tunicamycin-induced, 15-18 h. inhibition, % at 10 µM. 3.8% of 220,000 active;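 active = compounds that reduced the stress-induced luciferase reporter signal by more than about 70% of percent inhibition, limit read from the data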
Arbovirus inh = arbovirus infection inhibition. inhibition, % at 10 µM. arbovirus infection cell-based antiviral screen. 0.37% of 200,000 active; in the data active = inhibition above about 30%
WT yeast gro inh = growth inhibition of WT yeast, mitochondrial fusion screen | mitochondrial fusion phenotypic screen, WT strain | inhibition, % at 10 µM | 2.1% of 190,000 active; in the data active = inhibition above about 58%; tested in S. cerevisiae
Of the large screens only hits and unclear results are named; the others gave an inactive call.

O=C(CSC1=NCCN1)C1COc2ccccc2O1 (stereo not given)	none
Cc1cc(NC(=O)CCN2C(=O)C3C4CCC(C4)C3C2=O)c(C)cc1Br (stereo not given)	none
COc1ccc(Nc2nc(Nc3ccc(OC)cc3)nc(-n3[nH]c(=O)c(C)c3C)n2)cc1	Lmaj promast 100
C=C(C(=O)c1ccccc1)C(c1ccccc1)C(C)C(=O)c1ccccc1 (stereo not given)	Lmaj promast 89
Cc1ccc(CNC(=O)c2ccc(Cl)cc2[N+](=O)[O-])cc1	none
CC1CCCC(C)N1CC(O)COc1c(F)cc(Br)cc1F (stereo not given)	Lmaj promast 74
CCNc1c(NCC)c(=O)c1=O	none (no result: Lmaj promast, Arbovirus inh, WT yeast gro inh)
COc1ccc(-c2noc(N(C)CC(=O)Nc3cccc(C(F)(F)F)c3)n2)cc1	WT yeast gro inh 65
Cc1nc2ncnn2c(C)c1CCC(=O)NC(C)c1ccc2c(c1)OCCO2 (stereo not given)	none
COc1ccccc1NC(=O)COc1ccccc1	none
O=C(NCCCN1CCN(c2cccc(Cl)c2)CC1)c1ccc(N2CCCC2=O)cc1	Lmaj promast 97.5
CC(C)(C)c1ccccc1OCCCCN1CCCC1	Lmaj promast 99
COc1cccc(NC(=O)Cn2c(=O)n(CCC(=O)NC3CCN(Cc4ccccc4)CC3)c(=O)c3ccccc32)c1	none (no result: Lmaj promast, Arbovirus inh, WT yeast gro inh)
COc1ccc(CN2CNc3nc4ccccc4n3C2)cc1	Lmaj promast 62
CCOC(=O)c1ccc(Nc2nc(-c3cccnc3)nc3ccccc23)cc1	CHOP inh 93
CCCN(Cc1ccccc1)C(=S)Nc1ccc(SC(F)F)cc1	Lmaj promast 53, WT yeast gro inh 70
CC(C)(C)C1CCc2c(C(=O)NNC(=O)CCC(=O)O)csc2C1 (stereo not given)	none
CCN(CC)S(=O)(=O)c1ccc(N2CCCCC2)c(NC(=O)/C(C#N)=C/c2ccc(OC)cc2)c1	none
COc1ccccc1N(C(=O)NCc1ccccc1)C1=NCC(C)S1 (stereo not given)	Lmaj promast 57
C/C(=N\Nc1ccc([N+](=O)[O-])cc1[N+](=O)[O-])C(C)(C)C(C(=O)O)C(=O)O	none
O=C(NCCCn1ccnc1)c1nn2c(C(F)(F)F)cc(-c3ccc(Br)cc3)nc2c1Cl	Lmaj promast 100
CCOC(=O)c1sc(NC(=O)/C=C/c2ccc(F)cc2)nc1C	none
O=C(CN1CCCC1)Nc1ccccc1Cl	none
Cc1cc(OCC(=O)N(C(C)C)C(C)C)cc(C)c1Br	none
CCOC(=O)c1c(NC(=O)c2cc(CC(C)C)on2)sc(C(C)=O)c1C	none
CCNc1nc(NC(C)C)nc(N(C#N)Cc2ccccc2)n1	none
COC(=O)c1cc(NC(=S)NCc2ccc(Cl)cc2)cc(C(=O)OC)c1	Arbovirus inh 32
O=C(c1ccc(Br)cc1)N1CCCC(c2nc(-c3cccs3)no2)C1 (stereo not given)	Lmaj promast 67
CC(C)(C)[C@@H]1C=C(C(=O)NC2CC2)O[C@H](OCc2ccc(CO)cc2)C1	Lmaj promast 99
CCNc1nc(N2CCCC2)nc(N2CCCC2)n1	Lmaj promast 73
O=C(Cc1cccc2ccccc12)N/N=C/c1ccc(F)cc1	CHOP inh 74
CCn1nc(C)c(NC(=O)Nc2cccc(Cl)c2Cl)c1C	Arbovirus inh 32
Cc1cc(N2C3CCC2CC(O)(c2ccc(F)cc2)C3)nc(-c2ccccc2)n1 (stereo not given)	Lmaj promast 58, CHOP inh 72
COC(=O)CCSCC(=O)Nc1ccc(C)c(S(=O)(=O)N2CCCCC2)c1	none (no result: Lmaj promast, Arbovirus inh, WT yeast gro inh)
CC(C)(C)N=C1NC(=NC(C)(C)C)c2ccccc21	Lmaj promast 66
Cc1oc(S(=O)(=O)N2CCOCC2)cc1C(=O)Nc1ccc(Cl)cc1	none (no result: Lmaj promast, Arbovirus inh, WT yeast gro inh)
Cc1ccc2c(CN3CCN(Cc4ccc5c(c4)OCO5)CC3)cc(=O)oc2c1C	Lmaj promast 73
Cc1ccc(/C=N/N2CCN(Cc3ccccc3)CC2)s1	none
CCOc1ccccc1NC(=O)Cn1cnc2c(cnn2-c2ccc(C)c(C)c2)c1=O	none
Cc1ccc(-c2nn(-c3ccccc3)cc2/C=C/C(=O)Nc2nccs2)cc1	CHOP inh 93
Cc1cc(C(=O)NC(C)c2ccc3c(c2)OCO3)cs1 (stereo not given)	CHOP inh 74
CCCCCCOC(=O)Sc1nc2ccccc2o1	CHOP inh 95.1
CCCOc1ccc(N2C(=O)CC(N(CCc3ccc(OC)cc3)C(=O)c3ccccc3)C2=O)cc1 (stereo not given)	none (no result: Lmaj promast, Arbovirus inh, WT yeast gro inh)
O=C(COC(=O)c1ccccc1Cc1ccccc1)Nc1ccc(SC(F)F)cc1	WT yeast gro inh 70.5
CC(=O)N/N=C/c1c(C)[nH]n(-c2ccccc2)c1=O	none
O=C(c1ccccc1)N1CC(COc2ccccc2)OC(c2cccnc2)O1 (stereo not given)	Lmaj promast 54
CCCC(CCC)C(=O)NC1CCN(Cc2ccccc2)CC1	Lmaj promast 88
O=C(c1cc2nc(-c3ccc(F)cc3)cc(C(F)(F)F)n2n1)N1CCCCC1c1cccnc1 (stereo not given)	Lmaj promast 96, CHOP inh 73
Cc1ccc(C)c(N2C(=O)CC(N3CCN(Cc4ccc5c(c4)OCO5)CC3)C2=O)c1 (stereo not given)	Lmaj promast 87
Cc1nc(NC(=O)CN2CCOCC2)sc1-c1ccccc1	Lmaj promast 51.0
CCc1ccc(-n2c(SCC(=O)c3ccc4c(c3)NC(=O)CO4)nc3ccccc3c2=O)cc1	none
Cc1ccc(-n2c3nc(=O)[nH]c(=O)c-3cc3cc([N+](=O)[O-])ccc32)cc1C	Lmaj promast 94.1
CCCOc1ccc(C(=O)NNC(=S)NC(=O)CC)cc1	Lmaj promast 95
Nc1nc(-c2ccc(Cl)cc2)c(N=Nc2ccc(S(=O)(=O)N3CCOCC3)cc2)s1	Lmaj promast 74
COc1ccc(CCNC(=O)CC2SC(=NCCC(C)C)NC2=O)cc1OC (stereo not given)	none
OC(CNCC1(N2CCCCC2)CCCCC1)COc1ccc(Cl)cc1Cl (stereo not given)	Arbovirus inh 30
O=C(N/C(=C/C=C\c1ccccc1)C(=O)N1CCOCC1)c1ccc(Br)cc1	none
CN(C(=O)COC(=O)/C=C/c1ccccc1[N+](=O)[O-])c1ccccc1	none
CC(C(=O)NC1CCCCC1)N1CCN(C)CC1 (stereo not given)	none (no result: Lmaj promast, Arbovirus inh, WT yeast gro inh)
C/C(=N\NC(=O)c1ccccc1NC(=O)c1ccc(Cl)cc1)c1ccncc1	CHOP inh 72
CCN(CC)C(=O)CSc1nnc2nnc3cc(OC)ccc3n12	none (no result: Lmaj promast, Arbovirus inh, WT yeast gro inh)
C=CCSc1nnc2nc3[nH]c4c(C)cccc4c3nn12	Lmaj promast 72
CCCn1c(C)cc(C(=O)COC(=O)CN=C2NS(=O)(=O)c3ccccc32)c1C	Lmaj promast 55
CCOC(=O)C1(CCCc2ccccc2)CCN(C(=O)C2CCCO2)CC1 (stereo not given)	none
CC1CC(C)CN(C(=O)c2ccc3c(c2NCCO)C(=O)c2ccccc2C3=O)C1 (stereo not given)	Lmaj promast 99.3
Cc1cc(C)nc(NC2=NC3CCCCC3N2)n1 (stereo not given)	Lmaj promast 64
COc1cc(/C=C/C(=O)OCC(=O)c2c(N)n(C)c(=O)n(C)c2=O)ccc1OC(F)F	none
O=C(Nc1nnc(-c2cccs2)o1)c1ccc(S(=O)(=O)N2CCOCC2)cc1	none
O=C(O)C1CCN(C(=O)COc2ccc(Br)cc2)CC1	none
O=C(c1ccco1)N1CCN(C(=O)C(Sc2ccccc2)c2ccccc2)CC1 (stereo not given)	Lmaj promast 59
COc1cc(/C=N/NC(=O)C(Cc2c[nH]c3ccccc23)NC(=O)OCC(C)C)cc([N+](=O)[O-])c1OCc1ccccc1 (stereo not given)	Lmaj promast 91
